Screening data as filed in PubChem BioAssay.
JMJD2E inh: inhibitors of human JMJD2E histone demethylase. 230,000 compounds, 1.6% hits. B2RXH2. Potency, µM (series often up to 57.1 µM), for inactives: top-dose activity change, negative = inhibition, most hits filed as inhibitors. JMJD2E catalytic domain, FDH-coupled NADH fluorescence (FDH is formaldehyde dehydrogenase);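 note: potency is the fitted concentration of half-maximal effect; 0% = wells with enzyme and -100% = buffer wells without enzyme; nearly all actives have a fitted effect of over 50% in size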
FBPA coupling cs: coupling enzyme interference in Giardia aldolase counter-screen. coupling enzyme system counterscreen, AmpLite Red fluorescence. activity change, negative = inhibition, % at 58.2 µM, hits read low. 290,000 compounds, 0.67% hits. AID 2472; in the data active = activity change below about -30%
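Final compound at 57.5 uM, incubated 10 min at RT with coupling enzyme reagent (glyceraldehyde-3-phosphate), then 20 min with substrate and AmpLite Red detection. Fluorescence read at 525/598 nm; tests interference with the coupling assay, not aldolase inhibition.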
ALDH1A1 block: blocks purified human ALDH1A1 activity. AID 1030. 220,000 compounds, 7.3% hits. Purified ALDH1A1, NADH fluorescence, propionaldehyde substrate. Potency, µM (doses to about 75.3 µM), for inactives: at the highest dose activity, negative = inhibition, most hits filed as inhibitors. P00352; active = well fitted inhibition curve with a large enough effect, not every such curve was filed as active; inconclusive = small, poorly fitted or top-dose-only effect, or another doubt; inactive = no such curve, though single readings can be large or run the other way;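 note: potency is the fitted concentration of half-maximal effect; plate controls were no enzyme wells and a reference inhibitor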
Target sequence (P00352 whole entry, looked up): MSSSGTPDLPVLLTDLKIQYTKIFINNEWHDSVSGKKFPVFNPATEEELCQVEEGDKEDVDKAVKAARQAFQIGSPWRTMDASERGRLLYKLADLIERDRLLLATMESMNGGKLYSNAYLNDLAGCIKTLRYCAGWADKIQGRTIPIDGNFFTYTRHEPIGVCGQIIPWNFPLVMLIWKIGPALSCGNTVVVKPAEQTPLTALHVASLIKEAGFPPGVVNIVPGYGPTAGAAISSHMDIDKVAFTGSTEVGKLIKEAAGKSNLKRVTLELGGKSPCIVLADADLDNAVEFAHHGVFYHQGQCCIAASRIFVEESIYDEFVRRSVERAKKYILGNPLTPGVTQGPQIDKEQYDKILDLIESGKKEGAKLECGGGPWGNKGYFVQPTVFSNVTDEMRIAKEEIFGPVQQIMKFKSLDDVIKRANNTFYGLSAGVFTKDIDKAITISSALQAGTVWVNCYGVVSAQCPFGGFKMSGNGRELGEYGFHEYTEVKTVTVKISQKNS
Sfp inh: blocks B. subtilis Sfp PPTase activity; AID 1490; Biochemical Sfp PPTase activity, qHTS; Potency, µM, for the others: largest response in the series, negative = inhibition, hits mostly inhibitors; 310,000 compounds, 3.5% hits;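 note: the enzyme is Sfp with the accession as filed and its product quenches rhodamine fluorescence; potency is the fitted concentration of half-maximal effect; 0% = enzyme reaction without inhibitor and -100% = no enzyme wells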
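Fluorescence-quenching assay: 15 nM Sfp-PPTase preincubated 15 min at room temperature with compound, then 5 uM rhodamine-CoA and 12.5 uM BHQ-2-labelled YbbR peptide added. Fluorescence (ex 525/em 598 nm) read at start and after 30 min; difference gives rate.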
GoLoco inh red: RGS12 GoLoco-Gai1 interaction inhibition; P63096; Gai1:RGS12 GoLoco peptide FP, rhodamine, 10 min; Potency, µM (doses to about 61.6 µM), without a hit: top-dose activity, negative = inhibition, usual class: inhibitors; 230,000 compounds, 0.44% hits; AID 880; active = well fitted inhibition curve with a large enough effect, not every such curve was filed as active; inactive = no such curve, though single readings can be large or run the other way; note: potency is the fitted concentration of half-maximal effect; nearly all actives have a fitted effect of over 30% in size
NPSR antag: antagonists of human neuropeptide S receptor cAMP signaling; Q6W5P4; Potency, µM (series often up to 38.3 µM), for the others: at the highest dose activity change, negative = inhibition, actives largely listed as inhibitors; 220,000 compounds, 1% hits; CHO-NPSR cells, cAMP TR-FRET, antagonist mode; note: potency is the fitted concentration of half-maximal effect; nearly all actives have a fitted effect of over 50% in size
* = called active by the depositor; ! = not active in a repeat; [ ] = dose if it differs, or a comment. Hits are enriched below; roughly 8.5% of the tested compounds scored in any of these assays. Unless noted, calls come from the whole dose curve; as a rule, active = well fitted curve in the direction sought with a large enough effect; inconclusive = small, poorly fitted or top-dose-only effect, or another doubt; inactive = no such curve, though single readings can be large; an effect the other way counts as inactive or inconclusive. Unless noted, % is set by controls: 0 for no effect and ±100 for the full control effect.

O=C(c1cccc2ccccc12)N1CCN(c2ccc([N+](=O)[O-])c(N3CCOCC3)c2)CC1 was read as JMJD2E inh -4.1%, FBPA coupling cs 1.2, ALDH1A1 block 10µM*, Sfp inh 6.4%, GoLoco inh red -0.9% and NPSR antag -17.3%.
COc1ccc(CN(C(=O)/C=C/c2ccco2)C2CCS(=O)(=O)C2)cc1 (configuration not stated) was read as JMJD2E inh 0.6%, FBPA coupling cs 3.5, ALDH1A1 block 14.1µM*, Sfp inh 14.1µM*, GoLoco inh red 4.9% and NPSR antag 0.3%.
`COc1ccc(C(=O)CN2CCN(c3ncccn3)CC2)cc1` gave FBPA coupling cs 0.5 and Sfp inh 50.1µM*.
O=C(Nc1cccc(C(F)(F)F)c1)n1cc(-c2ccccn2)c(N2CCOCC2)n1 was read as JMJD2E inh 1.2%, FBPA coupling cs -3.0, ALDH1A1 block inconclusive, Sfp inh 18.8%, GoLoco inh red -10.1% and NPSR antag 5.5%.
Screening Cc1cc(C(=O)N2CCCC(CNS(=O)(=O)c3cccs3)C2)nn1C (configuration not stated) returned JMJD2E inh 3.3%, FBPA coupling cs 1.5, ALDH1A1 block 17.8µM*, Sfp inh 2.8%, GoLoco inh red 7.3% and NPSR antag -15.9%.
Screening Cc1ccc(S(=O)(=O)NC2CCCc3ccccc32)cc1C (configuration not stated) returned JMJD2E inh -4.0%, FBPA coupling cs -0.8, ALDH1A1 block 10µM*, Sfp inh -0.3%, GoLoco inh red -5.8% and NPSR antag -26.2%[46.1 µM].
Cc1cccc(/C=C2/SC(=O)N(Cc3ccccc3)C2=O)n1 was read as JMJD2E inh 6.7%, FBPA coupling cs 0.6, ALDH1A1 block 6.31µM*, Sfp inh -4.6%, GoLoco inh red 0.7% and NPSR antag -21.6%[46.1 µM].
For Cc1nc(-c2nnc(SCC(=O)Nc3ccc(Cl)cc3)n2C)cs1 the results were JMJD2E inh -2.7%, FBPA coupling cs -0.5, Sfp inh 26.7%, GoLoco inh red -4.6% and NPSR antag 6.3%.
For NS(=O)(=O)c1ccc(NC(=O)COc2cccc3ccccc23)cc1 the results were FBPA coupling cs 1.6 and Sfp inh 0.6%.
For CN(C)S(=O)(=O)c1ccc(N2CCCC2)c(C(=O)N2CCN(c3ccc([N+](=O)[O-])cc3)CC2)c1 the results were JMJD2E inh -2.4%, FBPA coupling cs 1.2, ALDH1A1 block 14.1µM*, Sfp inh 6.3%, GoLoco inh red 7.5% and NPSR antag -56.2%.
`CC(=O)CSc1nc2c(c(=O)[nH]c(=O)n2C)n1Cc1cccc(Br)c1` gave FBPA coupling cs -1.2 and Sfp inh 44.7µM*.
For Cc1ncoc1C(=O)N1CCCC(C(=O)c2cccc(C(F)(F)F)c2)C1 (configuration not stated) the results were JMJD2E inh 6.2%, FBPA coupling cs 2.8, ALDH1A1 block -5.5%, Sfp inh 24.4%, GoLoco inh red -0.6% and NPSR antag 3.7%.
CN1C(=S)SC(C)(NO)C1(C)C (configuration not stated) was read as JMJD2E inh -2.4%, FBPA coupling cs 5.1, ALDH1A1 block 0.794µM*, Sfp inh 56.2µM*, GoLoco inh red -3.5% and NPSR antag 2.8%[46.1 µM].
For O=C1c2ccccc2S(=O)(=O)N1CC1CC(c2ccccc2)=NO1 (configuration not stated) the results were JMJD2E inh -1.8%, FBPA coupling cs 1.3, ALDH1A1 block inconclusive, Sfp inh 11.9%, GoLoco inh red 7.3% and NPSR antag -25.6%[46.1 µM].
Screening O=C(CCCSc1nc2ccccc2s1)Nc1nccs1 returned JMJD2E inh -5.7%, FBPA coupling cs -4.1, ALDH1A1 block 15.8µM*, Sfp inh -24.3%, GoLoco inh red -8.1% and NPSR antag 2.1%[46.1 µM].
For COc1ccc(O[C@H]2C=C[C@@H](c3ccccc3)O[C@@H]2CO/N=C(\C)CCN2CCc3nc(-c4ccccc4)c(-c4ccccc4)cc3C2)cc1 the results were JMJD2E inh inconclusive, FBPA coupling cs 1.3, ALDH1A1 block 11.7%[13.5 µM], Sfp inh -1.6%, GoLoco inh red 9.4% and NPSR antag -51.3%.
Screening CC1=CC(C)(C)Nc2ccc(OC(=O)CCN3C(=O)c4ccccc4C3=O)cc21 returned JMJD2E inh -0.4%, FBPA coupling cs -3.5, ALDH1A1 block inconclusive, Sfp inh 12.6%, GoLoco inh red -3.7% and NPSR antag inconclusive.
Screening COc1ccc(C2CC(c3cccs3)=NN2c2nc(-c3ccccc3)cs2)cc1OC (configuration not stated) returned JMJD2E inh -29.8%, FBPA coupling cs 0.8, ALDH1A1 block inconclusive, Sfp inh 44.7µM*, GoLoco inh red 23.3% and NPSR antag -4.8%[46.1 µM].
For CNCc1ccccc1Sc1cccc(O)c1 the results were JMJD2E inh 8.3%, FBPA coupling cs -0.1, ALDH1A1 block 12.1%, Sfp inh 9.6%, GoLoco inh red 1.8% and NPSR antag 10.7%.
Screening CCCCCCCSc1nnc(-c2ccccc2N)c(=O)[nH]1 returned JMJD2E inh -10.8%, FBPA coupling cs 9.8, ALDH1A1 block -10.2%, Sfp inh 15.7%, GoLoco inh red 4.5% and NPSR antag -13.6%.
Screening CCN(CC)S(=O)(=O)c1ccc(OC(C)C)c(NC(=O)c2c3c(nc4ccccc24)CCN(Cc2ccccc2)C3)c1 returned JMJD2E inh -9.4%, FBPA coupling cs 2.7, ALDH1A1 block inconclusive, Sfp inh -6.6%, GoLoco inh red 14.6% and NPSR antag 0.1%.
`Oc1cccc2ccc(/C=C/c3c(F)cccc3Cl)nc12` gave JMJD2E inh 28.2µM*, FBPA coupling cs -2.1, ALDH1A1 block -4.0%, Sfp inh 5.5%, GoLoco inh red -5.6% and NPSR antag -21.1%.
For CCOc1ccc(Cn2c(=O)sc3ccccc32)cc1 the results were JMJD2E inh -3.1%, FBPA coupling cs 11.4, Sfp inh -12.7%, GoLoco inh red -5.9% and NPSR antag -22.9%.
`Cc1ccc(-n2c(CCC(=O)O)ccc2-c2cccs2)cc1C` gave JMJD2E inh inconclusive, FBPA coupling cs 14.4, ALDH1A1 block inconclusive, Sfp inh 44.7µM*, GoLoco inh red 10.2% and NPSR antag -5.0%[46.1 µM].
Screening COC(=O)NC(Nc1sc2c(c1C(N)=O)CCCC2)(C(=O)OC)C(F)(F)F (configuration not stated) returned JMJD2E inh inconclusive, FBPA coupling cs -15.8, ALDH1A1 block inconclusive, Sfp inh 22.4µM* and NPSR antag -7.8%[46.1 µM].
Cc1ccc(NC(=O)CN2C(=O)NC(Cc3c[nH]c4ccccc34)C2=O)cc1S(=O)(=O)N1CCCCC1 (configuration not stated) was read as JMJD2E inh -3.1%, FBPA coupling cs 3.4, ALDH1A1 block 7.4%, Sfp inh 4.5%, GoLoco inh red 1.4% and NPSR antag -5.1%.
For COCCN(Cc1ccco1)C(=O)Cn1ncc2c(=O)oc3ccccc3c21 the results were JMJD2E inh -16.5%, FBPA coupling cs 4.7, Sfp inh inconclusive, GoLoco inh red 6.5% and NPSR antag -1.4%.
`C/C(=N\NC(=O)CNc1cccc2ccccc12)c1ccccc1` gave JMJD2E inh inconclusive, FBPA coupling cs -0.6, ALDH1A1 block -11.6%, Sfp inh 16.9%, GoLoco inh red 23.3% and NPSR antag 6.3%.
For Clc1ccccc1CN1CCN(/N=C/C=C/c2ccco2)CC1 the results were JMJD2E inh inconclusive, FBPA coupling cs 3.4, Sfp inh 56.2µM*, GoLoco inh red 10.3% and NPSR antag 21.8%.
